Experimental data from the supplement of paper PMC4466140.

Legend:
Assay in all cases: SPOT peptide array binding signal intensity (averaged, normalized) (arbitrary units (background-subtracted, floor 0; scale differs between SH3 domains)); higher = stronger binding of the SH3 domain to the peptide
AgAbp1 = biological target: AgAbp1
Outline: (§1)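 Four yeast species supplied the SH3 domains, which were expressed as GST fusions in E. coli BL21(DE3) and purified on glutathione Sepharose. Incubation with cellulose membranes carrying synthetic 15-mer peptides, cysteines exchanged for serines, ran overnight at 4°C at 10 μg/ml in TBS-based blocking buffer. Binding signal is reported as normalized, background-subtracted spot intensity averaged over replicates, in arbitrary units not shared between domains.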

AgBbc1 = biological target: AgBbc1
Outline: as §1

AgBem1-D1 = biological target: AgBem1-D1
Outline: as §1

AgBzz1-D1 = biological target: AgBzz1-D1
Outline: as §1

AgBzz1-D2 = biological target: AgBzz1-D2
Outline: as §1

AgCyk3 = biological target: AgCyk3
Outline: as §1

AgFus1 = biological target: AgFus1
Outline: as §1

AgHof1 = biological target: AgHof1
Outline: as §1

AgHse1 = biological target: AgHse1
Outline: as §1

AgLsb1 = biological target: AgLsb1
Outline: as §1

AgLsb4 = biological target: AgLsb4
Outline: as §1

AgMyo5 = biological target: AgMyo5
Outline: as §1

AgNbp2 = biological target: AgNbp2
Outline: as §1

AgRvs167 = biological target: AgRvs167
Outline: as §1

AgSho1 = biological target: AgSho1
Outline: as §1

AgSla1-D1-D2 = biological target: AgSla1-D1-D2
Outline: as §1

AgSla1-D3 = biological target: AgSla1-D3
Outline: as §1

CaAbp1-D1 = biological target: CaAbp1-D1
Outline: as §1

CaAbp1-D2 = biological target: CaAbp1-D2
Outline: as §1

CaBbc1 = biological target: CaBbc1
Outline: as §1

CaBem1-D1 = biological target: CaBem1-D1
Outline: as §1

CaBzz1-D1 = biological target: CaBzz1-D1
Outline: as §1

CaBzz1-D2 = biological target: CaBzz1-D2
Outline: as §1

CaCyk3 = biological target: CaCyk3
Outline: as §1

CaFus1 = biological target: CaFus1
Outline: as §1

CaHof1 = biological target: CaHof1
Outline: as §1

CaHse1 = biological target: CaHse1
Outline: as §1

CaLsb1 = biological target: CaLsb1
Outline: as §1

CaLsb4 = biological target: CaLsb4
Outline: as §1

CaMyo5 = biological target: CaMyo5
Outline: as §1

CaNbp2 = biological target: CaNbp2
Outline: as §1

CaRvs167 = biological target: CaRvs167
Outline: as §1

CaRvs167-3 = biological target: CaRvs167-3
Outline: as §1

CaSho1 = biological target: CaSho1
Outline: as §1

CaSla1-D1-D2 = biological target: CaSla1-D1-D2
Outline: as §1

CaSla1-D3 = biological target: CaSla1-D3
Outline: as §1

ScAbp1 = biological target: ScAbp1
Outline: as §1

ScBbc1 = biological target: ScBbc1
Outline: as §1

ScBem1-D1 = biological target: ScBem1-D1
Outline: as §1

ScBzz1-D1 = biological target: ScBzz1-D1
Outline: as §1

ScBzz1-D2 = biological target: ScBzz1-D2
Outline: as §1

ScCyk3 = biological target: ScCyk3
Outline: as §1

ScFus1 = biological target: ScFus1
Outline: as §1

ScHof1 = biological target: ScHof1
Outline: as §1

ScHse1 = biological target: ScHse1
Outline: as §1

ScLsb1 = biological target: ScLsb1
Outline: as §1

ScLsb2 = biological target: ScLsb2
Outline: as §1

ScLsb3 = biological target: ScLsb3
Outline: as §1

ScLsb4 = biological target: ScLsb4
Outline: as §1

ScMyo3 = biological target: ScMyo3
Outline: as §1

ScMyo5 = biological target: ScMyo5
Outline: as §1

ScNbp2 = biological target: ScNbp2
Outline: as §1

ScPex13 = biological target: ScPex13
Outline: as §1

ScRvs167 = biological target: ScRvs167
Outline: as §1

ScSho1 = biological target: ScSho1
Outline: as §1

ScSla1-D1-D2 = biological target: ScSla1-D1-D2
Outline: as §1

ScSla1-D3 = biological target: ScSla1-D3
Outline: as §1

SpAbp1-D1 = biological target: SpAbp1-D1
Outline: as §1

SpBbc1 = biological target: SpBbc1
Outline: as §1

SpBzz1-D1 = biological target: SpBzz1-D1
Outline: as §1

SpBzz1-D2 = biological target: SpBzz1-D2
Outline: as §1

SpCyk3 = biological target: SpCyk3
Outline: as §1

SpHof1 = biological target: SpHof1
Outline: as §1

SpHof1-2 = biological target: SpHof1-2
Outline: as §1

SpHof1-3 = biological target: SpHof1-3
Outline: as §1

SpHse1 = biological target: SpHse1
Outline: as §1

SpLsb1 = biological target: SpLsb1
Outline: as §1

SpLsb4 = biological target: SpLsb4
Outline: as §1

SpMyo1 = biological target: SpMyo1
Outline: as §1

SpNbp2 = biological target: SpNbp2
Outline: as §1

SpPex13 = biological target: SpPex13
Outline: as §1

SpRvs167 = biological target: SpRvs167
Outline: as §1

SpSla1-D1-D2 = biological target: SpSla1-D1-D2
Outline: as §1

SpSla1-D3 = biological target: SpSla1-D3
Outline: as §1

VDFTLPPPPPPPGLD
SPOT peptide array binding signal intensity (AgAbp1): 4 | SPOT peptide array binding signal intensity (AgBbc1): ≤ 0 | SPOT peptide array binding signal intensity (AgBem1-D1): ≤ 0 | SPOT peptide array binding signal intensity (AgBzz1-D1): ≤ 0 | SPOT peptide array binding signal intensity (AgBzz1-D2): ≤ 0 | SPOT peptide array binding signal intensity (AgCyk3): ≤ 0 | SPOT peptide array binding signal intensity (AgFus1): ≤ 0 | SPOT peptide array binding signal intensity (AgHof1): 27.8 | SPOT peptide array binding signal intensity (AgHse1): 32 | SPOT peptide array binding signal intensity (AgLsb1): 1.5 | SPOT peptide array binding signal intensity (AgLsb4): ≤ 0 | SPOT peptide array binding signal intensity (AgMyo5): 1660 | SPOT peptide array binding signal intensity (AgNbp2): ≤ 0 | SPOT peptide array binding signal intensity (AgRvs167): 1.67 | SPOT peptide array binding signal intensity (AgSho1): ≤ 0 | SPOT peptide array binding signal intensity (AgSla1-D1-D2): 2 | SPOT peptide array binding signal intensity (AgSla1-D3): 0.5 | SPOT peptide array binding signal intensity (CaAbp1-D1): ≤ 0 | SPOT peptide array binding signal intensity (CaAbp1-D2): 9 | SPOT peptide array binding signal intensity (CaBbc1): ≤ 0 | SPOT peptide array binding signal intensity (CaBem1-D1): ≤ 0 | SPOT peptide array binding signal intensity (CaBzz1-D1): 230 | SPOT peptide array binding signal intensity (CaBzz1-D2): ≤ 0 | SPOT peptide array binding signal intensity (CaCyk3): ≤ 0 | SPOT peptide array binding signal intensity (CaFus1): ≤ 0 | SPOT peptide array binding signal intensity (CaHof1): 0.5 | SPOT peptide array binding signal intensity (CaHse1): ≤ 0 | SPOT peptide array binding signal intensity (CaLsb1): ≤ 0 | SPOT peptide array binding signal intensity (CaLsb4): ≤ 0 | SPOT peptide array binding signal intensity (CaMyo5): 29 | SPOT peptide array binding signal intensity (CaNbp2): ≤ 0 | SPOT peptide array binding signal intensity (CaRvs167): 1 | SPOT peptide array binding signal intensity (CaRvs167-3): 0.25 | SPOT peptide array binding signal intensity (CaSho1): ≤ 0 | SPOT peptide array binding signal intensity (CaSla1-D1-D2): ≤ 0 | SPOT peptide array binding signal intensity (CaSla1-D3): ≤ 0 | SPOT peptide array binding signal intensity (ScAbp1): ≤ 0 | SPOT peptide array binding signal intensity (ScBbc1): ≤ 0 | SPOT peptide array binding signal intensity (ScBem1-D1): ≤ 0 | SPOT peptide array binding signal intensity (ScBzz1-D1): 6 | SPOT peptide array binding signal intensity (ScBzz1-D2): ≤ 0 | SPOT peptide array binding signal intensity (ScCyk3): 1 | SPOT peptide array binding signal intensity (ScFus1): ≤ 0 | SPOT peptide array binding signal intensity (ScHof1): 17.8 | SPOT peptide array binding signal intensity (ScHse1): ≤ 0 | SPOT peptide array binding signal intensity (ScLsb1): ≤ 0 | SPOT peptide array binding signal intensity (ScLsb2): 1.5 | SPOT peptide array binding signal intensity (ScLsb3): ≤ 0 | SPOT peptide array binding signal intensity (ScLsb4): ≤ 0 | SPOT peptide array binding signal intensity (ScMyo3): 1810 | SPOT peptide array binding signal intensity (ScMyo5): 1800 | SPOT peptide array binding signal intensity (ScNbp2): ≤ 0 | SPOT peptide array binding signal intensity (ScPex13): 4.75 | SPOT peptide array binding signal intensity (ScRvs167): 2.33 | SPOT peptide array binding signal intensity (ScSho1): ≤ 0 | SPOT peptide array binding signal intensity (ScSla1-D1-D2): ≤ 0 | SPOT peptide array binding signal intensity (ScSla1-D3): ≤ 0 | SPOT peptide array binding signal intensity (SpAbp1-D1): ≤ 0 | SPOT peptide array binding signal intensity (SpBbc1): 0.5 | SPOT peptide array binding signal intensity (SpBzz1-D1): 1630 | SPOT peptide array binding signal intensity (SpBzz1-D2): 7 | SPOT peptide array binding signal intensity (SpCyk3): 1 | SPOT peptide array binding signal intensity (SpHof1): ≤ 0 | SPOT peptide array binding signal intensity (SpHof1-2): 0.75 | SPOT peptide array binding signal intensity (SpHof1-3): 1.75 | SPOT peptide array binding signal intensity (SpHse1): 11 | SPOT peptide array binding signal intensity (SpLsb1): 0.5 | SPOT peptide array binding signal intensity (SpLsb4): ≤ 0 | SPOT peptide array binding signal intensity (SpMyo1): 1110 | SPOT peptide array binding signal intensity (SpNbp2): ≤ 0 | SPOT peptide array binding signal intensity (SpPex13): ≤ 0 | SPOT peptide array binding signal intensity (SpRvs167): 1 | SPOT peptide array binding signal intensity (SpSla1-D1-D2): ≤ 0 | SPOT peptide array binding signal intensity (SpSla1-D3): ≤ 0
